Assay results as given in PubChem BioAssay (Tox21).
Inconclusive results are not listed. Calls of active or inactive are those of the source. Calls come from the whole dose curve; as a rule, active = well fitted activation curve with a large enough effect in the repeat runs; inconclusive = weak or mixed curves; inactive = no such curve, though single readings can be large or run the other way.

experiment: qHTS assay to identify small molecule agonists of the estrogen related receptor signaling pathway with the pleiotropic PPARgamma coactivator (PGC) (AID 1224823); details: ERR/PGC reporter cell line, luciferase agonist mode; series mostly up to 46.1 µM
Description: National Center for Advancing Translational Sciences [NCATS]
NIH Chemical Genomics Center [NCGC]
U.S. Environmental Protection Agency [EPA]
National Institutes of Environmental Health Sciences [NIEHS]
National Toxicology Program [NTP]
Estrogen related receptors (ERRs), the first orphan nuclear receptors discovered, play an important role in the control of cellular energy metabolism. ERRs are required for high-energy production in response to the environmental challenges. The pleiotropic PPARgamma coactivator (PGC) is a major partner of ERR and a key regulator in energy homeostasis. Together they have been implicated in the etiology of metabolic disorders such as Type 2 diabetes and metabolic syndrome. ERR-alpha was also identified as an adverse marker for breast cancer progression; ERR-alpha-positive tumors have a poor prognosis. To screen and to identify environmental compounds that perturb the PGC/ERR signaling pathways could provide valuable information for potential therapeutic or preventive measures in the treatment of metabolic disease. For identifying PGC/ERR agonists, PGC/ERR cell line (provided by NTP) has been used to screen LOPAC library.
The PGC/ERR cells were dispensed at 2,000 cells/5 ul/well in 1536-well white plates using a Multidrop dispenser. After the assay plates were incubated at a 37 C/5% CO2 incubator for 6 hours, 23 nL of compounds dissolved in DMSO, positive and negative controls or DMSO only was transferred to the assay plate by a pin tool. The plates were incubated at 37 C for 18 hours. 4 ul/well of One-Glo reagent was added into the assay plates using a Flying Reagent Dispenser. After 30 min incubation at room temperature, the luminescence intensity in the plates was measured using a ViewLux plate reader.

Row | Compound | outcome
1 | Cc1cccc(C)c1OCC(C)N (stereo unspecified) | inactive
2 | NC(CO)C(=O)NNCc1ccc(O)c(O)c1O (stereo unspecified) | inactive
3 | NCCS | inactive
4 | COc1ccc(C2CNC(=O)C2)cc1OC1CCCC1 (stereo unspecified) | inactive
5 | CCN(CC)CC(=O)Nc1c(C)cccc1C | inactive
6 | CC(=O)CCCCn1c(=O)c2c(ncn2C)n(C)c1=O | inactive
7 | COC(=O)[C@@H]1[C@H]2C[C@H]3c4[nH]c5ccccc5c4CCN3C[C@@H]2CC[C@@H]1O | inactive
8 | C[C@@H](O)[C@H]1C(=O)N2C(C(=O)O)=C(SCCN=CN)C[C@H]12 | inactive
9 | COc1ccc2c(c1OC)C(=O)O[C@@H]2[C@H]1c2c(cc3c(c2OC)OCO3)CCN1C | inactive
10 | O=C(NCCN1CCOCC1)c1ccc(Cl)cc1 | inactive
11 | CN1CCN(CC(=O)N2c3ccccc3C(=O)Nc3cccnc32)CC1 | inactive
